“And” between values parts separate entries of the source, which are not always exact repeats. Equal values may be shown once. About 55 (0.02%) of roughly 340,000 compounds were called active.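 Rule for the calls: active = phage lysis inhibition, versus mean bacterial control, above a set limit; inconclusive = no clear call, values can overlap the other calls; inactive = the rest.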 The list is a sample of the results. Measured potencies and affinities stand elsewhere.
Experiment: protection from phage-mediated lysis, alamar blue read-out – E. coli UTI89, K1F phage, bacterial capsule biogenesis inhibitors (AID 488966);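 note: capsule biogenesis inhibitors block K1F phage lysis so surviving cells raise fluorescence; higher fluorescence means more inhibition of phage lysis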
Settings: 2 h; inhibition: at 100 µM, active compounds read high unless noted; series mostly up to 300 µM; inhibition of phage lysis: at the top concentration

inhibition, inactive:
Cc1ccc(C(=O)ONc2ccc(N=NC(=O)c3ccccc3O)cc2)cc1 -1.4%
CCS(=O)(=O)C1=NN2C(=N)/C(=C\c3ccc(SCc4ccco4)o3)C(=O)N=C2S1 -0.03%
O=C(Cc1ccsc1)Nc1ccc2c(c1)OCO2 0.48% [at 50 µM, active compounds read high]
N=c1n(CCN2CCCCC2)c2ccccc2n1CC(O)c1ccc(Cl)c(Cl)c1 (centres undefined) -4.43%
Cc1ccc2nc(C3CCCN3Cc3nc(CCC(C)C)no3)[nH]c2c1 (centres undefined) 0.57%
COc1ccc(CC(=O)Nc2ccc(N3CCOCC3)cc2)cc1OC -0.16%
Cc1cc2oc3c(c(=O)c2cc1C)C(c1ccc(C(C)C)cc1)N(CCCN1CCOCC1)C3=O (centres undefined) 10.9%
Cc1cc2oc3c(c(=O)c2cc1C)C(c1ccc(F)cc1)N(CCCN1CCOCC1)C3=O (centres undefined) 10.1%
COc1ccc(C2=CSC3=C(C(=O)c4cccc(S(=O)(=O)N(C)C)c4)CCN23)cc1 0.33%
CCOC(=O)c1ccc2[nH]c3c(c2c1)CCCC3 0.13%
CC(=O)c1ccc(C(C)(C)c2ccc(C(C)=O)s2)s1 1.04%
CCSc1ccccc1C(=O)Nc1ccc([N+](=O)[O-])cc1OC -0.1%
COc1cccc(C(=O)Nc2ncc3c(n2)CC(C)CC3=O)c1 (centres undefined) 0.02%
Cc1c(NC(=S)NC(=O)c2cccc([N+](=O)[O-])c2)c(=O)n(-c2ccccc2)n1C -0.17%
Brc1c(OCCOCCn2cncn2)ccc2ccccc12 -1.02%
COc1ccc(C(=O)Nc2ccc3c(c2)nc(CCNC(C)=O)n3C)cc1 5.13%
CC(C)Oc1ccc(C2c3c(oc4ccccc4c3=O)C(=O)N2CCCN2CCOCC2)cc1 (centres undefined) 7.09%
NC(N)=N/N=C/c1ccc(OCc2ccc(Cl)cc2)cc1 -12.3%
COc1cc(OC)c(OC)cc1CN(C)CC1CCCN(CCc2ccccc2F)C1 (centres undefined) 0.88%
COc1ccc(C(=O)NNC(=O)CCc2nc3ccccc3c(=O)[nH]2)cc1 -0.85%
O=C(CSc1nc2ccc(Cl)cc2[nH]1)NCCc1ccc(Cl)cc1 0.86%
CC(C)C(NC(=O)c1ccccc1F)C(=O)OCC(=O)c1ccc(F)cc1 (centres undefined) -0.86%
N=C(N)c1ccccc1 3.36% and 4.08%
CC(OC(=O)CCCN1C(=O)c2ccccc2C1=O)C(=O)Nc1ncc(Cl)cc1Cl (centres undefined) 0.75%
O=C(C1CCCO1)N1CCN(S(=O)(=O)c2ccc(F)cc2)CC1 (centres undefined) -0.11% [at 50 µM, active compounds read high]
O=C(CCc1ccccc1)N=C1SC2CS(=O)(=O)CC2N1c1ccc(F)cc1 (centres undefined) 0.07%
CC1=C(C(=O)OCC(C)C)C23C(=O)c4ccccc4C2(O1)OC(N)=C3C#N (centres undefined) 0.06%
Cc1ccc(NC(=O)CN(C)C(=O)Cn2nnc(-c3ccccc3C)n2)cc1 -2.28%
CCC(=O)N1c2ccc(S(=O)(=O)N3CCCCC3)cc2CC1C (centres undefined) 0.16%
Cc1ccc(S(=O)(=O)c2c(C)cc(C)nc2Oc2cccc(C)c2C)cc1 1.5%
COC(=O)c1cc(OC)c(OC)cc1NC(=O)CN1CCOCC1 1.47%
c1ccc2c(-c3cncc4ccccc34)cncc2c1 0.59%
Cc1ccccc1NC(=O)CCN1CCN(C)CC1 -0.19%
C[C@H](CO)N1C[C@H](C)[C@@H](CN(C)Cc2ccc(C(=O)O)cc2)Oc2c(NS(=O)(=O)c3ccccc3)cccc2C1=O 0.71%
Cc1ccc(C(C)(C)C)cc1S(=O)(=O)Nc1cccc(C(=O)N2CCN(c3ccccn3)CC2)c1 -1.06% [at 50 µM, active compounds read high]
O=C(c1cc2ccccc2o1)N1CCN(c2ccccn2)CC1 0.07%
O=C(COC(=O)c1ccccc1[N+](=O)[O-])Nc1cccnc1Cl 0.32% [at 50 µM, active compounds read high]
Cc1occc1C(=O)NNC(=O)CN1C(=O)NC2(CCCCC2)C1=O 1% [at 50 µM, active compounds read high]
C/C(=N\NC(=S)NCCc1ccccc1)c1ccc(C#N)cc1 0.17%
O=C(COc1ccc2c(-c3ccccc3)cc(=O)oc2c1)NCCCn1ccnc1 -2.78%
COC(=O)Nc1nc(Sc2ncc(C(F)(F)F)cc2Cl)n[nH]1 1.11%
CCCOc1ccc(C2c3c(oc4ccccc4c3=O)C(=O)N2CCCN2CCOCC2)cc1 (centres undefined) 3.1%

Inhibition of phage lysis, inactive:
N=c1n(CCN2CCCCC2)c2ccccc2n1CC(O)c1cccc(Br)c1 (centres undefined) 2.09%
N=C1/C(=C\c2ccc(SCc3ccco3)o2)C(=O)N=C2SC=NN12 7.18%

From PubChem BioAssay AID488966 (Southern Research Specialized Biocontainment Screening …, 2010)
